Source: PubChem (National Center for Advancing Translational Sciences (NCATS))
RORg inh – qHTS for inhibitors of ROR gamma transcriptional activity; AID 2551, 2010; 5.4% of 310,000 active; Potency, µM (titrated, usually from 53.6 µM), for the others: at the top dose activity change, negative = inhibition, most hits filed as inhibitors; Drosophila S2 Gal4-RORgamma UAS-luciferase reporter, 20 h; note: potency is the fitted concentration of half-maximal effect; nearly all actives have a fitted effect of over 60% in size
Target sequence (P51450 whole entry, looked up, the tested form may be a part): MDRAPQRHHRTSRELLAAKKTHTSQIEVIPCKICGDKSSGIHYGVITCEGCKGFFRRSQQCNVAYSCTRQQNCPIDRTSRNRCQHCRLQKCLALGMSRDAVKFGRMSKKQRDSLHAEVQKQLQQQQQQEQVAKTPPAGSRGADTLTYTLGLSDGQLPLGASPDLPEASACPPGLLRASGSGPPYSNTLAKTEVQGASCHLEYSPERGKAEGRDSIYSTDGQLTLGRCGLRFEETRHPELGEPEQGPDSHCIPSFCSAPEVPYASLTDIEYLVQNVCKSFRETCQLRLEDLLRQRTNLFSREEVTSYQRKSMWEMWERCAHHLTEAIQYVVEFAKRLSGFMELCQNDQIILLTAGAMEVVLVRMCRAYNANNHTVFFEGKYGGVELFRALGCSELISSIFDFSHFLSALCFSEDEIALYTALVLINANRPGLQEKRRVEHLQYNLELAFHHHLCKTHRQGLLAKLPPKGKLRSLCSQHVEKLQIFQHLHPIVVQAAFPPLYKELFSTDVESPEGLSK
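Using a luciferase readout, inhibitors were identified by reduced reporter activity in Drosophila cells coexpressing a copper-inducible Gal4–ROR gamma fusion and UAS-driven Photinus luciferase, incubated 20 hr after 700 uM copper sulfate.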
VP16 counter – VP16 counterscreen qHTS for inhibitors of ROR gamma transcriptional activity | Drosophila S2 Gal4-VP16 UAS-luciferase, luminescence, 20 h | Potency, µM (series often up to 53.6 µM), inactives show at the top dose activity, negative = inhibition, hits mostly inhibitors | 3.5% of 310,000 active | AID 2546, 2010;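 note: Gal4-VP16 expression switched on by copper sulfate through the metallothionein promoter; potency is the fitted concentration of half-maximal effect; nearly all actives have a fitted effect of over 50% in size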
ELG1 DNA repair – qHTS screen for small molecules that inhibit ELG1-dependent DNA repair in human embryonic kidney (HEK293T) cells expressing luciferase-tagged ELG1; HEK293T ELG1-luciferase reporter, luminescence, 16 h; DNA damage induced by 5-fluorouridine; Potency, µM (titrated, usually from 46.1 µM), inactives show top-dose activity change, negative = inhibition, most hits filed as inhibitors; 2.3% of 330,000 active; note: potency is the fitted concentration of half-maximal effect; nearly all actives have a fitted effect of over 55% in size
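Overnight (16 hr) co-exposure of 2,000 cells/well to 5-fluorouridine and compound at 37 °C preceded detection. Luciferase was quantified via ONE-Glo luminescence; loss of signal denotes inhibition.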
TSHR antagonist – Antagonists of the Thyroid Stimulating Hormone Receptor: HTS campaign | TSHR-expressing cells, TSH-stimulated cAMP HTRF, 2 h; active compounds read low | activity change, negative = inhibition, % at 11.5 µM | 0.2% of 330,000 active | AID 504810, 2011;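 active = activity change below a set negative limit, meaning inhibition stronger than a set level, cut at about -70% in these data; inconclusive = activity change between two set negative limits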
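Inhibition of cAMP made by TSHR-expressing cells under TSH stimulation (4nM final, EC80; 2 h, 37 deg C) is quantified with a one-step lysis HTRF kit, anti-cAMP cryptate versus cAMP-d2.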
Coupling enz – qHTS Assay for Inhibitors of Fructose-1,6-bisphosphate Aldolase from Giardia Lamblia: Coupling assay counterscreen; activity change, negative = inhibition, % at 58.2 µM, hits read low; coupling enzyme system counterscreen, AmpLite Red fluorescence; 0.67% of 290,000 active; AID 2472, 2010; in the data active = activity change below about -30%
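Activity here indicates interference with the coupling reaction, not aldolase inhibition. Compounds at 57.5 uM final met coupling enzymes for 10 min at RT; substrate and AmpLite Red detection followed, with a 525/598 nm fluorescence read after 20 min.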
* hit, by the source's call; ? = inconclusive; · = not tested or not shown; ! = not active in a repeat; [ ] = remark or other dose. In the library only some 8% were active in any assay of this set; here they are far more common. Unless noted, calls come from the whole dose curve; as a rule, active = well fitted curve in the direction sought with a large enough effect; inconclusive = small, poorly fitted or top-dose-only effect, or another doubt; inactive = no such curve, though single readings can be large; an effect the other way counts as inactive or inconclusive. % is set by controls: 0 for no effect and ±100 for the full control effect.

SMILES | RORg inh | VP16 counter | ELG1 DNA repair | TSHR antagonist | Coupling enz
S=C(Nc1ccccc1)Nc1ccccc1C#Cc1ccccc1 | 11µM* | ? | · | · | -3
CCN(CC)c1ccc(-c2n[nH]c(=S)n2-c2ccccc2C)cc1 | ? | -14% | ? | -13 | -3
COc1cc(-c2nc(-c3cccc(C(F)(F)F)c3)no2)cc(OC)c1OC | -36% | 0% | 23µM* | -27 | 0
Cc1nn(CCC(=O)NNC(=S)Nc2ccccc2)c(C)c1Br | 0.32µM* | ? | ? | -1 | -1
Cc1cc(SCNC(=O)c2ccccc2)nc(C(C)C)n1 | 13µM* | ? | 9% | 0 | 0
CSc1nc2nc3c(cc2c(=O)n1-c1cccc(C)c1)COC(C)(C)C3 | 7% | -16% | 21µM* | -3 | 1
O=C(CC1CC2CCC1C2)Nc1nc(-c2ccccn2)cs1 (stereo unspecified) | 3.2µM* | 13µM* | 21µM* | -8 | -4
COc1ccccc1NC(=O)/C(C#N)=C/c1ccncc1 | ? | 2.5µM* | ? | -14 | ·
CC(C)Oc1cccc(C(=O)NC(=S)Nc2ccccc2N2CCOCC2)c1 | 5.6µM* | 5.6µM* | 0% | -7 | ·
CCCCN1C(=O)Cc2c1nc(N)c1c(N)nc(N(CCC)CCC)c(C#N)c21 | ? | 22µM* | ? | -9 | -11
S=C(NCCc1ccccn1)Nc1ccc(Cl)cc1 | 6.3µM* | ? | ? | 10 | -2
C/C(CCN1CCc2nc(-c3ccccc3)c(-c3ccccc3)cc2C1)=N\O[C@@H](C)CN1CCCc2nc(C)c(C)cc21 | -13%[10 µM] | -12%[10 µM] | · | · | -2
Cc1ccc2nc(/C(C#N)=C\c3ccc(N4CCOCC4)o3)[nH]c2c1 | ? | -1% | ? | -1 | 0
CSc1cccc(NC(=S)N(CCCN2CCCC(C)C2)Cc2cccs2)c1 (stereo unspecified) | 11µM* | 27%[10 µM] | -4% | -5 | 1
N#Cc1cccc(NC(=O)N2CCCC3(CCN(S(=O)(=O)c4ccccc4)CC3)C2)c1 | 11% | -4% | · | · | -3
CN1CCN(c2ccccc2NC(=O)c2ccc(OCc3ccccc3)cc2)CC1 | -22%[0.365 µM] | · | ? | -9 | 0
COc1ccccc1Nc1nc(C)cs1 | 11µM*! | ? | ? | 0 | 0
Nc1ccc(/C=C/c2ccc3ncccc3c2)cc1 | ? | ? | ? | 21 | -2
CC(C)n1c(CSCc2ccc(Cl)cc2Cl)n[nH]c1=S | 1.4µM* | 3.2µM* | ? | -17 | 4
O=C(CSc1nnc(COc2ccccc2)o1)N1CCOCC1 | 0.11µM* | -5% | 14% | 9 | 1
CC1CCCCC12NC(=O)N(CC(=O)N1CCN(c3ncccn3)CC1)C2=O (stereo unspecified) | · | · | 19% | 11 | ·
CCOc1ccc(S(=O)(=O)N2CCOCC2)cc1NS(=O)(=O)c1ccc(OC)c([N+](=O)[O-])c1 | · | · | 19% | -9 | ·
O=C(NCCS(=O)(=O)N1CCN(c2cccc(Cl)c2)CC1)c1cc(=O)c2ccccc2o1 | 18% | -1% | -3% | 7 | 1
Nc1c(C(=O)N/N=C/c2ccc(Cl)cc2)cnn1-c1ccccc1 | -29% | -9% | 1% | -2 | -1
Cc1c(C(=O)N2CCN(c3ccc(F)cc3)CC2)sc2nc(-c3ccccc3)cn12 | 7% | -13% | 0% | 0 | -2
SMILES | RORg inh | VP16 counter | ELG1 DNA repair | TSHR antagonist | Coupling enz
CCC(C)N(C(=O)COC(=O)CNC(=O)c1sc2ccccc2c1Cl)C1CCS(=O)(=O)C1 (stereo unspecified) | ? | -15% | ? | -1 | 0
O=C(NN=C1CCN(Cc2ccccc2)CC1)c1cc(Br)ccc1O | 3.5µM* | ? | 3% | -4 | 4
CCc1cccc(C)c1NC(=S)N(CCN(C)C)Cc1cccs1 | 11µM* | -9%[10 µM] | 9% | -2 | 1
S=C(NCCc1ccccc1)Nc1ccccc1N1CCOCC1 | 1% | ? | 0% | 7 | -9
Cc1cc(NC(=O)CCC(=O)N(c2ccc(F)cc2)C(C(=O)NC2CCCC2)c2cccnc2)no1 (stereo unspecified) | -17% | -11% | -6% | -4 | -3
CCn1nc(C(=O)Nc2nc3ccccc3[nH]2)c2ccccc2c1=O | 11µM* | ? | ? | 2 | -1
Cc1ccc(N)c(Cl)c1 | 15% | 19% | · | · | -3
COc1ccccc1/C=C/C=N/n1c(-c2ccccn2)n[nH]c1=S | ? | 2% | ? | 2 | 3
CC1=NN(c2nc(-c3ccc(C)cc3)cs2)C(=O)C1N=Nc1cccc(C)c1 (stereo unspecified) | 7.1µM* | ? | ? | -13 | 2
O=C(Nc1cccc(Cl)c1Cl)c1cc(S(=O)(=O)NCCc2ccccc2)ccc1F | 5µM* | 4% | -13% | -5 | 2
C=C1C(=O)[C@@]23[C@H](O)C[C@@H]4C(C)(C)CC[C@H](O)[C@]4(C)[C@@H]2C[C@H](O)[C@@H]1[C@H]3O | 2.5µM* | 3.2µM* | 16µM* | 5 | 7
O=C1C(Cl)=C(N2CCC(C(=O)O)CC2)C(=O)c2ccccc21 | ? | 0% | -20% | 7 | -29
CC(C)CC1=NN(C(=O)c2ccncc2)C(O)(C(F)(F)F)C1 (stereo unspecified) | -41% | ? | ? | 3 | 3
O=C(NNc1ccc([N+](=O)[O-])cc1)c1ccccc1Cl | 19% | -16% | 4% | -10 | -16
CCNS(=O)(=O)c1ccc(Br)c(C(=O)OC(C)C(=O)NCC2CCCCC2)c1 (stereo unspecified) | · | · | 2% | -4 | ·
